Assay results as given in PubChem BioAssay (NCI).
The panel holds about 83,000 compounds, 20% with a hit somewhere; the sample as a whole holds those more often.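 Compound tested at a single concentration for 48 hours in 96-well plates; a percent growth value below 10 was scored as active.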 Values without a mark were called inactive. Active and inactive are the calls of the source.

tested on: OVCAR-3 ovarian; assay: NCI-60 one-dose screen, 48 h (100 = growth as untreated, 0 = no growth, -100 = all killed); settings: 10 µM unless noted

Row | SMILES | growth
1 | Clc1ccc(-c2nnc(-c3ccco3)o2)cc1 | 107%
2 | CC1(C)N=C(N)N=C(N)N1c1ccc(Cl)c(Cl)c1 | 53%
3 | O=C1CSC(c2ccc(O)cc2)N1c1nnc(Cn2cnnc2)o1 (stereo not drawn) | 15.2%
4 | Nc1ccc2c(S(=O)(=O)O)ccc(S(=O)(=O)O)c2c1 | 117%
5 | NC(N)=N/N=C/c1ccc(Br)cc1 | 62.3%
6 | N#Cc1c(N)nc2c(nnn2-c2cccc(Br)c2)c1N | 106%
7 | C=C(C=O)C1CCC2(C(=O)O)CCC3(C)C(CCC4C5(C)CCC(O)C(C)(C)C5CCC43C)C12 (stereo not drawn) | -86.9% (active)
8 | O=C1Nc2ccccc2SC1c1ccccc1Cl (stereo not drawn) | 83%
9 | CCOC(=O)c1sc2ccc(NCc3nc[nH]c3C)cc2c1NC(=O)c1cc(OC)c(OC)c(OC)c1 | 94%
10 | COc1cc(/C=C/C(=O)c2cccc(-n3cc(-c4ccc(Cl)cc4)[nH]c3=O)c2)cc(OC)c1OC | 15.8%
11 | CCCc1cc(=O)oc2c3c(c4c(c12)OC(C)(C)C=C4)O[C@@H](C)[C@H](C)C3=O | 86.6%
12 | Cc1cc(Cc2cc(C)cc(C(C)(C)C)c2O)c(O)c(C(C)(C)C)c1 | 38.5%
13 | CN(C)c1ccc2cc(-c3ccccc3F)c(N)nc2c1 | 3.93% (active)
14 | CCN(CC)CCCNC(=O)c1ccc(N)cc1O | 107%
15 | Cc1cn(C2CCCCC2)c(=O)[nH]c1=O | 110%
16 | Cc1c2c(cn1Cc1ccccc1)CCc1cn(C)nc1-2 | 107%
17 | COc1cc(C(=O)/C=C/c2c(C(F)(F)F)nc3ccccn23)cc(OC)c1OC | -57.3% (active)
18 | CCCCOC(=O)c1ccc(NC(=O)C(C)N2CCOCC2)cc1 (stereo not drawn) | 102%
19 | Cc1c2c(cn1Cc1ccccc1)CCc1cn[nH]c1-2 | 100%
20 | COc1ccc(-c2cn(-c3cccc(C(=O)/C=C/c4cc(OC)c(OC)c(OC)c4)c3)c(=O)[nH]2)cc1 | -13.6% (active)

Row | SMILES | growth
21 | CSc1ccc(Cl)c(C(=O)Nc2sccc2C(N)=O)c1 | 100%
22 | CC(=O)Nc1cccc(C2=CC(c3ccc(C)cc3)n3ncnc3N2)c1 (stereo not drawn) | 101%
23 | O=C(O)CC1Sc2ccccc2NC1=O (stereo not drawn) | 110%
24 | COc1ccc(-c2nc3ccccn3c2/C=C/C(=O)c2cc(OC)c(OC)c(OC)c2)cc1 | 51.2%
25 | Cc1cccc(-c2cc(O)c(C(=O)N3CCOCC3)s2)c1 | 15%
26 | CCC(=O)OC1=C(C)SC2=NC(c3ccc(Cl)c(Cl)c3)=CC(c3cc(OC)c(OC)c(OC)c3)N21 (stereo not drawn) | 108%
27 | COc1ccc(NC(=O)C(=O)c2c[nH]c3ccc(F)cc23)cc1 | 99.8%
28 | COc1ccc(/C(C)=C(\c2ccc(Cl)cc2)c2ccc(OCCN3CCCCCC3)cc2)cc1F | 54.9%
29 | CC/C=C/[C@@H]1C=C[C@@H]2CCC[C@H]2[C@@H]1CC[C@H](O)[C@H](C)N | -64.8% (active)
30 | O=C1CSC(c2ccccc2Cl)N1c1nnc(Cn2cnnc2)o1 (stereo not drawn) | 44.1%
31 | COc1ccc(-c2nc3ncccn3c2/C=C/C(=O)c2cc(OC)c(OC)c(OC)c2)cc1 | -24.4% (active)
32 | C=C(C=O)[C@@H]1CC=C(C=O)CC1 | -19.7% (active)
33 | CC(c1ccc(-n2cccn2)cc1)c1cnc(N2CCc3ccc(C(N)=O)cc3C2)s1 (stereo not drawn) | 71.5%
34 | COc1cc(C(=O)/C=C/c2c(-c3ccc(F)cc3)nc3ncccn23)cc(OC)c1OC | 19.1%
35 | CNC=O | 109%
36 | CCOC(=O)c1c2c(c(C)n1C)-c1nn(Cc3ccc(OC)cc3)cc1CC2 | 108%
37 | Cc1ccccc1NC(=O)CN(C)C | 113%
38 | COc1cc(/C=C/C(=O)c2cccc(-n3cc(-c4ccccc4)[nH]c3=O)c2)cc(OC)c1OC | 6.35% (active)
39 | O=C(CC1Sc2ccccc2NC1=O)NNc1ccc(F)cc1 (stereo not drawn) | 84.8%

tested on: HS 578T breast; assay: as above; settings: 10 µM unless noted

Row | SMILES | growth
40 | Clc1ccc(-c2nnc(-c3ccco3)o2)cc1 | 107%
41 | O=C1CSC(c2ccc(O)cc2)N1c1nnc(Cn2cnnc2)o1 (stereo not drawn) | 64.7%
42 | NC(N)=N/N=C/c1ccc(Br)cc1 | 67.5%
43 | N#Cc1c(N)nc2c(nnn2-c2cccc(Br)c2)c1N | 68.8%
44 | O=C1Nc2ccccc2SC1c1ccccc1Cl (stereo not drawn) | 80.4%
45 | CCOC(=O)c1sc2ccc(NCc3nc[nH]c3C)cc2c1NC(=O)c1cc(OC)c(OC)c(OC)c1 | 99.2%
46 | CN(C)c1ccc2cc(-c3ccccc3F)c(N)nc2c1 | 28.9%
47 | CCN(CC)CCCNC(=O)c1ccc(N)cc1O | 98.4%
48 | Cc1cn(C2CCCCC2)c(=O)[nH]c1=O | 121%
49 | CCCCOC(=O)c1ccc(NC(=O)C(C)N2CCOCC2)cc1 (stereo not drawn) | 99%
50 | CSc1ccc(Cl)c(C(=O)Nc2sccc2C(N)=O)c1 | 99.4%
51 | CC(=O)Nc1cccc(C2=CC(c3ccc(C)cc3)n3ncnc3N2)c1 (stereo not drawn) | 92.8%
52 | O=C(O)CC1Sc2ccccc2NC1=O (stereo not drawn) | 133%
53 | Cc1cccc(-c2cc(O)c(C(=O)N3CCOCC3)s2)c1 | 53.8%
54 | CCC(=O)OC1=C(C)SC2=NC(c3ccc(Cl)c(Cl)c3)=CC(c3cc(OC)c(OC)c(OC)c3)N21 (stereo not drawn) | 101%
55 | COc1ccc(NC(=O)C(=O)c2c[nH]c3ccc(F)cc23)cc1 | 104%
56 | COc1ccc(/C(C)=C(\c2ccc(Cl)cc2)c2ccc(OCCN3CCCCCC3)cc2)cc1F | 44.1%
57 | CC/C=C/[C@@H]1C=C[C@@H]2CCC[C@H]2[C@@H]1CC[C@H](O)[C@H](C)N | -44.3% (active)
58 | O=C1CSC(c2ccccc2Cl)N1c1nnc(Cn2cnnc2)o1 (stereo not drawn) | 82.3%
59 | C=C(C=O)[C@@H]1CC=C(C=O)CC1 | 6.33% (active)
60 | CC(c1ccc(-n2cccn2)cc1)c1cnc(N2CCc3ccc(C(N)=O)cc3C2)s1 (stereo not drawn) | 100%
61 | CNC=O | 2.14% (active)
62 | Cc1ccccc1NC(=O)CN(C)C | 113%
63 | O=C(CC1Sc2ccccc2NC1=O)NNc1ccc(F)cc1 (stereo not drawn) | 82.4%
